According to PubChem BioAssay (Tox21):
Unmarked numbers belong to inactive results. Inconclusive results are not listed. Where a call stands in place of a potency, no number is given. Active and inactive are the calls of the source. Unless noted, the call rests on the fitted dose curve; in most records, active means well fitted curve in the direction sought with a large enough effect in the repeat runs; inconclusive means weak or mixed curves; inactive means no such curve, though single readings can be large; an effect the other way counts as inactive or inconclusive.

Experiments:
[1] = A CellTox Green Cytotoxicity Assay to monitor cytotoxicity in HEK293 cells - 32 hour (AID 1224881); further: nearly all actives have a fitted effect of over 40% in size
Procedure, shortened: (§1)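 Real-time, in one plate: 600 HEK293 cells/well with dead-cell DNA dye, pinned compound after 5 h, 37 C incubation over 40 h; viable cells give no appreciable fluorescence.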

[2] = A CellTox Green Cytotoxicity Assay to monitor cytotoxicity in HepG2 cells - 0 hour (AID 1224882); further: nearly all actives have a fitted effect of over 35% in size
Procedure, shortened: (§2)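 Cytotoxicity was tracked as dead-cell DNA fluorescence in HepG2 cells treated with test compounds at 37 C; each time-point value comes from one kinetic series spanning 0, 8, 16, 24, 32 and 40 h.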

[3] = A CellTox Green Cytotoxicity Assay to monitor cytotoxicity in HepG2 cells - 32 hour (AID 1224883); further: nearly all actives have a fitted effect of over 50% in size; further: potency means the concentration at half of the fitted maximal effect
Procedure, shortened: as §2

[4] = A CellTox Green Cytotoxicity Assay to monitor cytotoxicity in HEK293 cells - 8 hour (AID 1224884); further: nearly all actives have a fitted effect of over 35% in size
Procedure, shortened: as §1

[5] = qHTS RealTime-Glo MT Cell Viability Assay in HEK293 cells - 24 hour (AID 1224886); further: nearly all actives have a fitted effect of over 50% in size; further: potency means the concentration at half of the fitted maximal effect
Procedure, shortened: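 Reads taken at 0, 8, 16, 24, 32 and 40 h from the same wells. HEK293 cells (600/well) carried RealTime-Glo reagents from seeding, with compound added after a 5 h settle at 37 C.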

[6] = qHTS RealTime-Glo MT Cell Viability Assay in HepG2 cells - 0 hour (AID 1224889); further: nearly all actives have a fitted effect of over 50% in size; further: potency means the concentration at half of the fitted maximal effect
Procedure, shortened: (§3)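 HepG2 suspension premixed with RealTime-Glo reagents is plated at 600 cells per well and left 5 h at 37 C/5% CO2. Compounds in DMSO then go in, and bioluminescence reflecting viable cell number is recorded over 40 h.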

[7] = A CellTox Green Cytotoxicity Assay to monitor cytotoxicity in HepG2 cells - 8 hour (AID 1224890); further: nearly all actives have a fitted effect of over 45% in size
Procedure, shortened: as §2

[8] = qHTS assay to identify small molecule antagonists of the estrogen receptor alpha (ER-alpha) signaling pathway using the BG1 cell line in the presence of 0.1 nM 17-beta-estradiol - cell viability counter screen (AID 1259241); further: nearly all actives have a fitted effect of over 40% in size
Procedure, shortened: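 Cytotoxicity counter-screen: live-cell protease activity measured by fluorescence (30 min reagent step) in the same wells. Cells were VM7Luc4E2 with endogenous ER-alpha and ERE-driven luciferase, treated 22 hr at 37C alongside 0.1 nM 17beta-estradiol final.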

[9] = qHTS assay to identify small molecule antagonists of the androgen receptor (AR) signaling pathway using the MDA cell line in the presence of 0.5 nM R1881 - cell viability counter screen (AID 1259242); further: nearly all actives have a fitted effect of over 45% in size
Procedure, shortened: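 Cells seeded at 3,000/well and allowed 5 hr at 37C, 0% CO2 before compound transfer and R1881 (0.5 nM final) addition; 16 hr later, live-cell protease fluorescence indicated cytotoxicity.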

[10] = molecular target: Androgen receptor (Homo sapiens) (UniProt P10275); test: qHTS assay to identify small molecule antagonists of the androgen receptor (AR) signaling pathway using the MDA cell line in the presence of 0.5 nM R1881 (AID 1259243); further: nearly all actives have a fitted effect of over 50% in size; further: potency means the concentration at half of the fitted maximal effect
Chain of Androgen receptor (Homo sapiens) (P10275 whole entry, looked up): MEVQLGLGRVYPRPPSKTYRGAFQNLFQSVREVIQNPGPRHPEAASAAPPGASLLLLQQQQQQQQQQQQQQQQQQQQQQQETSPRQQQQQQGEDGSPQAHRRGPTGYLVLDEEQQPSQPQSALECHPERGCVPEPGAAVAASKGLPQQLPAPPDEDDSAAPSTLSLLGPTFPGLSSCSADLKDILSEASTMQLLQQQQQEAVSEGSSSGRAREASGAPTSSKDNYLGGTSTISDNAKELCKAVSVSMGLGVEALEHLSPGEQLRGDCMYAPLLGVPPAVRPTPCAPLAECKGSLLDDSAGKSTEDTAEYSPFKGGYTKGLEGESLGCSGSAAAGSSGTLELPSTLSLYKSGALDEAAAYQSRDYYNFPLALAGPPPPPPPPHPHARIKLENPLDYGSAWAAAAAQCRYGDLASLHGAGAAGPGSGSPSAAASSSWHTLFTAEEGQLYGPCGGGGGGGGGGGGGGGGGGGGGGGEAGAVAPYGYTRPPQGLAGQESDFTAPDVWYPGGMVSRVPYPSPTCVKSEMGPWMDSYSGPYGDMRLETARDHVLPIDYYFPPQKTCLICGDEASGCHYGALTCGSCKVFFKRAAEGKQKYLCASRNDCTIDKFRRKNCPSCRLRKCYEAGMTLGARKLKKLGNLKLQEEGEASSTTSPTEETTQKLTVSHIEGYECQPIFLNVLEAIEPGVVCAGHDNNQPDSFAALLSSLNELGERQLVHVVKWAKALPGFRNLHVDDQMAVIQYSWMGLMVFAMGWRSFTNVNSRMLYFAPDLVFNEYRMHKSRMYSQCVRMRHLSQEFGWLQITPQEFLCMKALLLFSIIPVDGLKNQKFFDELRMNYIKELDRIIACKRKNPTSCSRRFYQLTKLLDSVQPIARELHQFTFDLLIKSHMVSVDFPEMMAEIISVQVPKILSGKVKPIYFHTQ
Procedure, shortened: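 Luminescence from an AR/GR-responsive MMTV-luciferase construct in MDA-kb2 breast carcinoma cells, read 30 min after ONE-Glo, following 16 hr co-treatment with compounds and 0.5 nM R1881.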

[11] = qHTS assay to identify small molecule phospholipidosis (PLD) inducers (AID 1259344; active means well fitted curve in the direction sought with a large enough effect; an effect the other way counts as inactive or inconclusive)
Procedure, shortened: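 Phospholipid accumulation was scored by imaging: fixed, Hoechst-counterstained HepG2 cells stained with LipidTOX Red after 24 h compound exposure at 37 C. Read-outs were pit count and pit intensity per well or per cell, with amiodarone and DMSO controls.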

[12] = qHTS assay to identify small molecule HDAC inhibitors (AID 1259364);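 further: wild-type HCT-116 cells with endogenous class I/II HDAC activity; top concentration of the series differs between compounds; nearly all actives have a fitted effect of over 45% in size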
Procedure, shortened: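 HCT-116 wt cells, 1,500/well, overnight attach. Compounds (DMSO) 2 h, 37 °C. HDAC-Glo I/II, 30 min RT. Luminescence.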

[13] = qHTS assay to identify small molecule HDAC inhibitors - cell viability counter screen (AID 1259365)
Procedure, shortened: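 CellTiter-Glo luminescence (30 min, room temperature) reported viability after a 2 h compound exposure at 37 C. Cells: wild-type HCT-116, 1,500 per well, seeded the night before.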

[14] = qHTS assay to identify small molecule agonists of the sonic hedgehog signaling (Shh) pathway (AID 1259368; calls by dose curve;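 further: NIH/3T3-derived 3T3Gli1-Luc cells carrying a stable Gli1-driven firefly luciferase reporter; series mostly up to about 92 µM; nearly all actives have a fitted effect of over 15% in size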)
Procedure, shortened: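 Following a 24 hr incubation with DMSO-dissolved compounds at 37 C, 5% CO2, Gli1-Luc NIH/3T3-derived cells received luciferase reagent for 30 min at room temperature prior to luminescence measurement.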

[15] = qHTS RealTime-Glo MT Cell Viability Assay in HepG2 cells - 16 hour (AID 1224885); further: nearly all actives have a fitted effect of over 50% in size
Procedure, shortened: as §3

[16] = qHTS RealTime-Glo MT Cell Viability Assay in HEK293 cells - 8 hour (AID 1224887)
Procedure, shortened: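 Kinetic, non-lysing viability readout. Seed HEK293 (600/well) with reagent, incubate 5 h at 37 C/5% CO2, pin 23 nL compound in DMSO, incubate at 37 C, read luminescence at 0, 8, 16, 24, 32, 40 h.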

[17] = A CellTox Green Cytotoxicity Assay to monitor cytotoxicity in HEK293 cells - 16 hour (AID 1224888); further: nearly all actives have a fitted effect of over 35% in size
Procedure, shortened: as §1

[18] = molecular target: Estrogen receptor (Homo sapiens) (UniProt P03372); test: qHTS assay to identify small molecule antagonists of the estrogen receptor alpha (ER-alpha) signaling pathway using the BG1 cell line in the presence of 0.1 nM 17-beta-estradiol (AID 1259244); further: nearly all actives have a fitted effect of over 50% in size
Chain of Estrogen receptor (Homo sapiens) (P03372 whole entry, looked up): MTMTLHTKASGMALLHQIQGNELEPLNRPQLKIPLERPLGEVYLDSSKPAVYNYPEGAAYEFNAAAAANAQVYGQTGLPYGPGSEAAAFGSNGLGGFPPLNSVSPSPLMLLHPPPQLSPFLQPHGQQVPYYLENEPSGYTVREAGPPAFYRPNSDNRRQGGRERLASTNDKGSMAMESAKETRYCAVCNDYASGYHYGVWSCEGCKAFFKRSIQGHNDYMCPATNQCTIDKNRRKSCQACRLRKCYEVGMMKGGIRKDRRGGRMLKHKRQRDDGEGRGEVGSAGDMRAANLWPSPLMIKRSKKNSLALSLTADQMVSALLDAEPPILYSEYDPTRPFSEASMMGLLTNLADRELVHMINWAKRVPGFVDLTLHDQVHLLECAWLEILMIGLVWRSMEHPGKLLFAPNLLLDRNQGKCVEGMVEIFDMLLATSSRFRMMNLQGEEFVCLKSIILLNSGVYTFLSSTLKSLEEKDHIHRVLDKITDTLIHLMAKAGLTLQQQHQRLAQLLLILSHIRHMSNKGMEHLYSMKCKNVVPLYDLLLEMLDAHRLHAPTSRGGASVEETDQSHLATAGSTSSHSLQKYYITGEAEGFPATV
Procedure, shortened: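 Luciferase signal from VM7Luc4E2 ERE-reporter cells, co-dosed with test compound and 0.1 nM final 17beta-estradiol for 22 h, read with ONE-Glo.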

[19] = qHTS assay to identify small molecule agonists of the sonic hedgehog signaling (Shh) pathway - cell viability counter screen (AID 1259366); further: nearly all actives have a fitted effect of over 50% in size
Procedure, shortened: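 Cytotoxicity counter screen: CellTiter-Fluor reagent added after 23 h compound exposure, then 1 h at 37C and fluorescence read. Cells were 3T3 Gli1-Luc, seeded 2,000 per well and dosed 4 h post-plating.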

[20] = qHTS assay to identify small molecule antagonists of the sonic hedgehog signaling (Shh) pathway - cell viability counter screen (AID 1259367); further: nearly all actives have a fitted effect of over 55% in size
Procedure, shortened: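 Viability was read by CellTiter-Fluor fluorescence in the same wells, reagent added 23 hr into compound treatment and incubated 1 hr at 37C. The 3T3 Gli1-Luc reporter cells (2,000/well) received conditioned medium after compound and ran 24 hr.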

CC[C@]12CCCN3CCc4c(n(c5ccccc45)C(=O)C1)[C@@H]32
Potency [1]: inactive | Potency [2]: inactive | Potency [3]: 6.74 µM (active) | Potency [4]: inactive | Potency [5]: 4.77 µM (active) | Potency [6]: inactive | Potency [7]: inactive | Potency [8]: inactive | Potency [9]: inactive | Potency [10]: inactive | Potency [11]: inactive | Potency [12]: inactive | outcome [13]: inactive | outcome [14]: inactive

CCN(CC)C(C)CN1c2ccccc2Sc2ccccc21 (configuration not stated)
Potency [1]: inactive | Potency [2]: inactive | Potency [3]: inactive | Potency [4]: inactive | Potency [15]: inactive | Potency [16]: inactive | Potency [17]: inactive | Potency [6]: inactive | Potency [7]: inactive | Potency [8]: inactive | Potency [9]: inactive | Potency [18]: inactive | Potency [11]: inactive | Potency [12]: inactive | outcome [13]: inactive | Potency [19]: inactive | Potency [20]: inactive | outcome [14]: inactive

N=C(N=C(N)N)N1CCOCC1
Potency [1]: inactive | Potency [2]: inactive | Potency [3]: inactive | Potency [4]: inactive | Potency [5]: inactive | Potency [16]: inactive | Potency [17]: inactive | Potency [6]: inactive | Potency [7]: inactive | Potency [8]: inactive | Potency [9]: inactive | Potency [18]: inactive | Potency [11]: inactive | Potency [12]: inactive | outcome [13]: inactive | Potency [19]: inactive | Potency [20]: inactive | outcome [14]: inactive

O=c1c2ccccc2nnn1CCl
Potency [1]: inactive | Potency [2]: inactive | Potency [3]: inactive | Potency [4]: inactive | Potency [15]: inactive | Potency [5]: inactive | Potency [17]: inactive | Potency [6]: inactive | Potency [7]: inactive | Potency [8]: inactive | Potency [9]: inactive | Potency [18]: inactive | Potency [12]: inactive | outcome [13]: inactive | Potency [19]: inactive | Potency [20]: inactive | outcome [14]: inactive

COC(=O)CSc1cc(N=c2sc(=O)n3n2CCCC3)c(F)cc1Cl
Potency [1]: inactive | Potency [2]: inactive | Potency [3]: inactive | Potency [4]: inactive | Potency [15]: inactive | Potency [5]: inactive | Potency [6]: inactive | Potency [7]: inactive | Potency [9]: inactive | Potency [10]: inactive | Potency [12]: inactive | outcome [13]: inactive | Potency [19]: inactive | outcome [14]: inactive

c1ccc(CNCc2ccccc2)cc1
Potency [1]: inactive | Potency [2]: inactive | Potency [3]: inactive | Potency [4]: inactive | Potency [15]: inactive | Potency [5]: inactive | Potency [17]: inactive | Potency [6]: inactive | Potency [7]: inactive | Potency [9]: inactive | Potency [18]: inactive | Potency [12]: inactive | outcome [13]: inactive | Potency [19]: inactive | Potency [20]: inactive | outcome [14]: inactive

O=C(NN1CCCC1)NS(=O)(=O)c1ccc(Cl)cc1
Potency [1]: inactive | Potency [2]: inactive | Potency [3]: inactive | Potency [4]: inactive | Potency [5]: inactive | Potency [17]: inactive | Potency [6]: inactive | Potency [7]: inactive | Potency [8]: inactive | Potency [18]: inactive | PLD induction [11]: 14% [at 7.66 µM] | Potency [12]: inactive | outcome [13]: inactive | Potency [19]: inactive | Potency [20]: inactive | outcome [14]: inactive

Cc1ccc(C(N)=O)cc1N
Potency [1]: inactive | Potency [2]: inactive | Potency [3]: inactive | Potency [4]: inactive | Potency [5]: inactive | Potency [16]: inactive | Potency [17]: inactive | Potency [6]: inactive | Potency [7]: inactive | Potency [8]: inactive | Potency [9]: inactive | Potency [18]: inactive | Potency [12]: inactive | Potency [19]: inactive | Potency [20]: inactive | outcome [14]: inactive

CC(C)NCC(O)c1cc(O)cc(O)c1 (configuration not stated)
Potency [1]: inactive | Potency [2]: inactive | Potency [3]: inactive | Potency [4]: inactive | Potency [5]: inactive | Potency [16]: inactive | Potency [6]: inactive | Potency [7]: inactive | Potency [8]: inactive | Potency [9]: inactive | Potency [11]: inactive | Potency [12]: inactive | outcome [13]: inactive | Potency [19]: inactive | Potency [20]: inactive | outcome [14]: inactive

O=C(O)c1cccc(N(Cc2cccnc2)c2ccc(OC(F)F)c(OC(F)F)c2)c1
Potency [1]: inactive | Potency [2]: inactive | Potency [3]: inactive | Potency [4]: inactive | Potency [5]: inactive | Potency [16]: inactive | Potency [17]: inactive | Potency [6]: 17.4 µM (active) | Potency [7]: inactive | Potency [10]: 24.3 µM (active) | Potency [12]: inactive | Potency [19]: inactive | Potency [20]: inactive | outcome [14]: inactive

CC(=O)O[C@H]1C[C@@H]2CC[C@@H]3[C@H](CC[C@@]4(C)[C@H]3C[C@H]([N+]3(C)CCCCC3)[C@@H]4OC(C)=O)[C@@]2(C)C[C@@H]1N1CCCCC1
Potency [1]: inactive | Potency [2]: inactive | Potency [3]: inactive | Potency [4]: inactive | Potency [5]: inactive | Potency [16]: inactive | Potency [17]: inactive | Potency [6]: inactive | Potency [7]: inactive | Potency [8]: inactive | Potency [9]: inactive | Potency [18]: inactive | Potency [11]: inactive | Potency [12]: inactive | Potency [19]: inactive | outcome [14]: inactive

Nc1nc(CC(=O)O)cs1
Potency [1]: inactive | Potency [2]: inactive | Potency [3]: inactive | Potency [4]: inactive | Potency [15]: inactive | Potency [6]: inactive | Potency [7]: inactive | Potency [12]: inactive | outcome [13]: inactive | Potency [19]: inactive | Potency [20]: inactive | outcome [14]: inactive

CCCCCCCCCCCCC(=O)O
Potency [1]: inactive | Potency [2]: inactive | Potency [3]: inactive | Potency [4]: inactive | Potency [15]: inactive | Potency [5]: inactive | Potency [17]: inactive | Potency [6]: inactive | Potency [7]: inactive | Potency [8]: inactive | Potency [9]: inactive | Potency [18]: inactive | Potency [12]: inactive | outcome [13]: inactive | Potency [19]: inactive | outcome [14]: inactive

CCCCCCCCCCCCCCCC(=O)OC/C=C(C)/C=C/C=C(C)/C=C/C1=C(C)CCCC1(C)C
Potency [1]: inactive | Potency [2]: inactive | Potency [4]: inactive | Potency [15]: inactive | Potency [5]: inactive | Potency [16]: inactive | Potency [17]: inactive | Potency [6]: inactive | Potency [7]: inactive | Potency [8]: inactive | Potency [9]: inactive | Potency [12]: inactive | Potency [19]: inactive | Potency [20]: inactive | outcome [14]: inactive

CC(C)CCCCCCOC(=O)c1ccc(C(=O)OCCCCCCC(C)C)c(C(=O)OCCCCCCC(C)C)c1
Potency [1]: inactive | Potency [2]: inactive | Potency [4]: inactive | Potency [15]: inactive | Potency [5]: inactive | Potency [16]: inactive | Potency [17]: inactive | Potency [6]: inactive | Potency [7]: inactive | Potency [8]: inactive | Potency [9]: inactive | Potency [12]: inactive | outcome [13]: inactive | Potency [19]: inactive | Potency [20]: inactive | outcome [14]: inactive

CCN(CC)CCOC(=O)C1(c2ccccc2)CCCC1
Potency [1]: inactive | Potency [2]: inactive | Potency [4]: inactive | Potency [15]: inactive | Potency [5]: inactive | Potency [17]: inactive | Potency [6]: inactive | Potency [7]: inactive | Potency [8]: inactive | Potency [9]: inactive | Potency [10]: inactive | Potency [18]: inactive | Potency [11]: inactive | Potency [12]: inactive | outcome [13]: inactive | Potency [19]: inactive | Potency [20]: inactive | outcome [14]: inactive
